Measured values taken from article PMC5700166.

Experiments:
Test in all cases: protein-binding microarray (PBM); PBM: ~300 nM protein, 6 mM HEPES pH 7.8, 80 mM KCl, 0.5 mM EDTA, 0.5 mM EGTA, 6% glycerol, 35 ng/ul poly-dIdC, 1% milk, 1 h, room temperature; Ap Aiptasia and Nv Nematostella (sea anemones) / Co Capsaspora / Aq Amphimedon (sponge) / Dm Drosophila / Hu human; RHD is the Rel homology domain; high values mean tight binding
Details in all cases: dsDNA, one strand shown
GST-Ap-NF-kB RHD = molecular target: T1, GST-Ap-NF-kB RHD (Exaiptasia pallida (Aiptasia), UniProt A0A913YAJ5 2-422)
T1 sequence: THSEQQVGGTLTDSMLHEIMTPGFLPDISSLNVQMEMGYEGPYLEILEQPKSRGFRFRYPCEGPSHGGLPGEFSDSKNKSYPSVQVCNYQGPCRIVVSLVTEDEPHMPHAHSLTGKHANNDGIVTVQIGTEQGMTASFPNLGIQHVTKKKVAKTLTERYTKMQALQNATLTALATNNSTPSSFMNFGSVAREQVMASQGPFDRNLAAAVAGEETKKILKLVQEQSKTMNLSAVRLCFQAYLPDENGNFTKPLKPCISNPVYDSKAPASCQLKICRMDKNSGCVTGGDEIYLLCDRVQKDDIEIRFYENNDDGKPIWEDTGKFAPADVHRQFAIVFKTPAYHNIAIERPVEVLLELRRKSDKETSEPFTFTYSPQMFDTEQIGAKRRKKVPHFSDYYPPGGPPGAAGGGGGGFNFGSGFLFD

[1] = molecular target: T2, GST-Nv-NF-kB (Cys allele) (Nematostella vectensis, UniProt E5G601 2-411)
T2 sequence: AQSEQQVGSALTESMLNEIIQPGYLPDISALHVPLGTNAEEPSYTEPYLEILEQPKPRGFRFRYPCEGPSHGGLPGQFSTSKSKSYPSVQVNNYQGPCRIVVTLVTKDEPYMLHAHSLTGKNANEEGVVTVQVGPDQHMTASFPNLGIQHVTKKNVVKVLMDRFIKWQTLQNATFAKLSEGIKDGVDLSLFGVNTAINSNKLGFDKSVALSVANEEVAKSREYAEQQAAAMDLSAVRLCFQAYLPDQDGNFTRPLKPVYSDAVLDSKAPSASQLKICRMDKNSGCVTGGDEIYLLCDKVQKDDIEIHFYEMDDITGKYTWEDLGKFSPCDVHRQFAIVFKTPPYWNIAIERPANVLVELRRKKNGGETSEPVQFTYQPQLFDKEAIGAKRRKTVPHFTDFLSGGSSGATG

GST-Co-NF-kB = molecular target: T3, GST-Co-NF-kB (Capsaspora owczarzaki, UniProt F1ARL5 200-546)
T3 sequence: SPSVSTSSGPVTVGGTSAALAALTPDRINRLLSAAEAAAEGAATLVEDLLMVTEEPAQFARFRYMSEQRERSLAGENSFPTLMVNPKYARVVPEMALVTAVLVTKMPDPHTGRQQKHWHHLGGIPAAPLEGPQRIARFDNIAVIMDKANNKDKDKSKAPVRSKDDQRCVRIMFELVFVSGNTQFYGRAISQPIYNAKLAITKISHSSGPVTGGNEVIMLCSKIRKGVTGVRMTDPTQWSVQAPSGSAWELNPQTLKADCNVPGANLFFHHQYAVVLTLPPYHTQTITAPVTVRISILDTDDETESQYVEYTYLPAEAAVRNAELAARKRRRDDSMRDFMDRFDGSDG

GST-Dm-Relish = molecular target: T4, GST-Dm-Relish (Drosophila melanogaster, UniProt Q94527 99-473)
T4 sequence: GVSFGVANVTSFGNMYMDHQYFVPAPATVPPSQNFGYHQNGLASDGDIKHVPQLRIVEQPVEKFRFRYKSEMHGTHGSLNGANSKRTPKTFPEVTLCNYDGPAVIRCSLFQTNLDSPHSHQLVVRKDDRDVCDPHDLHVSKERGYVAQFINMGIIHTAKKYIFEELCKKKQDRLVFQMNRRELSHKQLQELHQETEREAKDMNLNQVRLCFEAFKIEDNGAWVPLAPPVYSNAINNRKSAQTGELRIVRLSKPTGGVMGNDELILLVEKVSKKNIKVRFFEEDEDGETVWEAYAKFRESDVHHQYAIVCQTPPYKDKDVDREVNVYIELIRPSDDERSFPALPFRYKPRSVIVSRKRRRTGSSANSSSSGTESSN

GST-Aq-NF-kB = molecular target: T5, GST-Aq-NF-kB (Amphimedon queenslandica, UniProt A9Y5G7 2-389)
T5 sequence: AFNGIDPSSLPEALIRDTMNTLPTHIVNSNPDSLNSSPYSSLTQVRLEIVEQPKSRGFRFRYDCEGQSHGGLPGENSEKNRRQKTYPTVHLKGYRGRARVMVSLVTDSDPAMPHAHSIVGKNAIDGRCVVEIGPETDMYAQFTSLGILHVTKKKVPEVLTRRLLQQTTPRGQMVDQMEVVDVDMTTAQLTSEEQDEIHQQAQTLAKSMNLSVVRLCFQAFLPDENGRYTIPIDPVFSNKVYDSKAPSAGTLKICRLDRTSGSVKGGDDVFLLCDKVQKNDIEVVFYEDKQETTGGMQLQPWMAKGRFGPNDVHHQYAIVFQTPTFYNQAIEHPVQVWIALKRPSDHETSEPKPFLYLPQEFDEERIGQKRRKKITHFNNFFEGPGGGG

GST-Hu-p50 = GST-Hu-p50 (Homo sapiens, UniProt P19838 7-356)
Sequence of GST-Hu-p50 (P19838 7-356): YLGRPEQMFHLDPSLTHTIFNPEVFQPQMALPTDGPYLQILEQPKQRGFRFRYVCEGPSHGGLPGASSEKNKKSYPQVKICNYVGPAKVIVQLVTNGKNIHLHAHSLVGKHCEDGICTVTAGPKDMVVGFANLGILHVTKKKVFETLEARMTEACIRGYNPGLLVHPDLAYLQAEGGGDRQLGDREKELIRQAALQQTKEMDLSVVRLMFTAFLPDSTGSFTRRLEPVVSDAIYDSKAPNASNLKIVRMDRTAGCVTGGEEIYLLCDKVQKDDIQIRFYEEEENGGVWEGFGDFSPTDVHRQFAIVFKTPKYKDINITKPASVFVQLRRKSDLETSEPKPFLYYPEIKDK

| Sequence | binding signal (GST-Ap-NF-kB RHD) | binding signal [1] | binding signal (GST-Co-NF-kB) | binding signal (GST-Dm-Relish) | binding signal (GST-Aq-NF-kB) | binding signal (GST-Hu-p50) |
| --- | --- | --- | --- | --- | --- | --- |
| CCGATTAACATCAAAATTCCCGTTGATGTTAATCGGGTCTTGATTCGCTTGACGCTGCTG | 3.98 z-score | 6.87 z-score | 4.03 z-score | 5.57 z-score | 6.15 z-score | 5.26 z-score |
| CCGATTAACATCAAACAGTCCCCTGATGTTAATCGGGTCTTGATTCGCTTGACGCTGCTG | 5.58 z-score | 5.6 z-score | 2.54 z-score | 3.49 z-score | 5.66 z-score | 4.54 z-score |
| CCGATTAACATCAGATAACCCCCTGATGTTAATCGGGTCTTGATTCGCTTGACGCTGCTG | 7.2 z-score | 5.72 z-score | 2.43 z-score | 6.66 z-score | 6.11 z-score | 5.79 z-score |
| CCGATTAACATCAGGGGGAGTTATGATGTTAATCGGGTCTTGATTCGCTTGACGCTGCTG | 6.7 z-score | 5.95 z-score | 7.05 z-score | 5.28 z-score | 6.18 z-score | 6.55 z-score |
| CCGATTAACATCAGGCGTTCCCCTGATGTTAATCGGGTCTTGATTCGCTTGACGCTGCTG | 5.26 z-score | 6.01 z-score | 3.98 z-score | 6.34 z-score | 5.53 z-score | 4.27 z-score |
| CCGATTAACATCAAGGAGTCCCCTGATGTTAATCGGGTCTTGATTCGCTTGACGCTGCTG | 7.69 z-score | 5.61 z-score | 3.12 z-score | 8.59 z-score | 5.54 z-score | 5.86 z-score |
| CCGATTAACATCAGGATGTCCCCTGATGTTAATCGGGTCTTGATTCGCTTGACGCTGCTG | 6.09 z-score | 4.93 z-score | 2.61 z-score | 5.89 z-score | 5.87 z-score | 4.51 z-score |
| CCGATTAACATCAGGATATCCCCTGATGTTAATCGGGTCTTGATTCGCTTGACGCTGCTG | 8.1 z-score | 7.01 z-score | 3.66 z-score | 7.25 z-score | 7.17 z-score | 5.46 z-score |
| CCGATTAACATCAAAATAGCCCCTGATGTTAATCGGGTCTTGATTCGCTTGACGCTGCTG | 5.32 z-score | 5.99 z-score | 1.88 z-score | 4.12 z-score | 5.87 z-score | 5.38 z-score |
| CCGATTAACATCACAACGACCCCTGATGTTAATCGGGTCTTGATTCGCTTGACGCTGCTG | 2.27 z-score | 1.3 z-score | 1.28 z-score | 1.08 z-score | 2.48 z-score | 1.12 z-score |
| CCGATTAACATCAGGGCTCCCCCTGATGTTAATCGGGTCTTGATTCGCTTGACGCTGCTG | 7.08 z-score | 5.82 z-score | 4.76 z-score | 7.28 z-score | 8.12 z-score | 5.6 z-score |
| CCGATTAACATCAATAAAATCCCTGATGTTAATCGGGTCTTGATTCGCTTGACGCTGCTG | 4.23 z-score | 4.4 z-score | 2.13 z-score | 6.47 z-score | 4.79 z-score | 4.24 z-score |
| CCGATTAACATCAAAGAGCCCCCTGATGTTAATCGGGTCTTGATTCGCTTGACGCTGCTG | 4.73 z-score | 4.16 z-score | 1.68 z-score | 3.94 z-score | 5.01 z-score | 4.43 z-score |
| CCGATTAACATCAAAAATGCCCCTGATGTTAATCGGGTCTTGATTCGCTTGACGCTGCTG | 4.41 z-score | 6.79 z-score | 2.95 z-score | 5.68 z-score | 6.07 z-score | 5.92 z-score |
| CCGATTAACATCAGAAACCCCCATGATGTTAATCGGGTCTTGATTCGCTTGACGCTGCTG | 7.61 z-score | 6.32 z-score | 2.76 z-score | 8.35 z-score | 5.97 z-score | 6.52 z-score |
| CCGATTAACATCAGAGTATCCCCTGATGTTAATCGGGTCTTGATTCGCTTGACGCTGCTG | 5.9 z-score | 4.9 z-score | 4.05 z-score | 3.14 z-score | 3.98 z-score | 4.2 z-score |
| CCGATTAACATCAGGGGGAACACTGATGTTAATCGGGTCTTGATTCGCTTGACGCTGCTG | 6.57 z-score | 5.66 z-score | 8.64 z-score | 6.58 z-score | 5.54 z-score | 5.28 z-score |
| CCGATTAACATCACGCATCCCCCTGATGTTAATCGGGTCTTGATTCGCTTGACGCTGCTG | 6.1 z-score | 4.9 z-score | 4.65 z-score | 3.44 z-score | 4.33 z-score | 5.14 z-score |
| CCGATTAACATCAGGAGTTCCCATGATGTTAATCGGGTCTTGATTCGCTTGACGCTGCTG | 2.2 z-score | 2.14 z-score | 1.68 z-score | 6.1 z-score | 3.51 z-score | 1.53 z-score |
| CCGATTAACATCAGGGGCTTACCTGATGTTAATCGGGTCTTGATTCGCTTGACGCTGCTG | 4.59 z-score | 6.21 z-score | 1.88 z-score | 5.58 z-score | 7.25 z-score | 4.8 z-score |
| CCGATTAACATCAGGGGGGATACTGATGTTAATCGGGTCTTGATTCGCTTGACGCTGCTG | 6.78 z-score | 4.85 z-score | 6.57 z-score | 5.55 z-score | 4.94 z-score | 5.66 z-score |
| CCGATTAACATCAGGGGACGTTATGATGTTAATCGGGTCTTGATTCGCTTGACGCTGCTG | 4.77 z-score | 5 z-score | 3.19 z-score | 2.7 z-score | 4.72 z-score | 4.56 z-score |
| CCGATTAACATCAACACTCCCCCTGATGTTAATCGGGTCTTGATTCGCTTGACGCTGCTG | 5.32 z-score | 4.24 z-score | 5.26 z-score | 2.43 z-score | 4.25 z-score | 5.34 z-score |
| CCGATTAACATCAACTATCCCCCTGATGTTAATCGGGTCTTGATTCGCTTGACGCTGCTG | 5.83 z-score | 4.03 z-score | 6.08 z-score | 2.98 z-score | 4.04 z-score | 4.09 z-score |
| CCGATTAACATCAGGCATCCCCCTGATGTTAATCGGGTCTTGATTCGCTTGACGCTGCTG | 6.28 z-score | 5.13 z-score | 3.74 z-score | 6.22 z-score | 6.35 z-score | 5.3 z-score |
